The full ranking holds about 33,000 sequences; the median of “E-score (dimensionless, -0.5 to 0.5)” is about -0.058, and the highest 2% start at about 0.35. For the sample, the highest values were picked, then their nearest neighbours and some sequences at random.
Test system: MvaT
Assay: PBM 8-mer E-score (mean of HK and ME arrays) (E-score (dimensionless, -0.5 to 0.5)); higher = stronger relative binding preference
Outline: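 Full-length P. aeruginosa MvaT, with glutathione S-transferase fused to its N-terminus (cloned into pTH6838 by isothermal assembly), was tested by protein binding microarray using a previously described protocol. Two universal double-stranded 60-mer arrays (ME and HK) were used, each with a constant 25-mer primer region and a variable 35-mer region covering all 8-mers. The rank-based 8-mer E-score (-0.5 to 0.5) is the mean of the two arrays, parsed with a custom Python script.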

Row | Sequence | PBM 8-mer E-score
1 | AAGTTTAA | 0.357
2 | AGAAGTTA | 0.279
3 | ACAATACG | 0.0961
4 | CAAAGTAG | 0.0209
5 | CTATAATA | 0.42
6 | AGTTGCAT | 0.182
7 | CCATAAGG | -0.19
8 | CTCCGGTA | -0.227
9 | AAAACGAC | 0.0691
10 | AGTCAGAG | -0.21
11 | CAATAAAG | 0.252
12 | GCTTATAA | 0.418
13 | AATACAAA | 0.357
14 | AAGCTCTA | -0.217
15 | GATAATGA | 0.225
16 | TAAATCTA | 0.183
17 | GAAAAATA | 0.317
18 | ACTTGCAA | 0.123
19 | AAGTTAAG | 0.243
20 | AATATGAC | 0.183
21 | ATAAGTTA | 0.441
22 | AAGAATAT | 0.316

Row | Sequence | PBM 8-mer E-score
23 | CTTCACTC | -0.239
24 | CCAATATA | 0.367
25 | TATACATA | 0.389
26 | ACTATATA | 0.452
27 | CATATCAC | 0.15
28 | AGTCCAGA | -0.101
29 | CGATAATA | 0.301
30 | TAAAATAA | 0.438
31 | AATAAAGA | 0.344
32 | AACTTAAC | 0.323
33 | GCATTAAA | 0.256
34 | AAACTTTA | 0.357
35 | GCCCCCGC | -0.248
36 | CTATATAC | 0.377
37 | ATTTATCG | 0.291
38 | TATAATGA | 0.373
39 | ACTATAAG | 0.273
40 | ATTTTAAG | 0.225
41 | TACGAGCA | -0.0785
42 | CTGATGCC | -0.231
43 | AGTTATGA | 0.319
44 | GGCCCACC | -0.28

Row | Sequence | PBM 8-mer E-score
45 | GAACATAA | 0.256
46 | GATTTTTA | 0.133
47 | AAATAATC | 0.301
48 | GCATACTA | 0.186
49 | GAAATACA | 0.0961
50 | ATAAATTC | 0.309
51 | CAGATTAA | 0.137
52 | ACTATTAC | 0.32
53 | AGATTTAA | 0.273
54 | AAATTACA | 0.274
55 | ATACAAAG | 0.27
56 | CATAACAA | 0.0795
57 | GGGCCCTA | -0.218
58 | CAAAAATC | 0.0508
59 | ATAAATGA | 0.316
60 | AATTACTA | 0.323
61 | CGTTAAAA | 0.295
62 | AAGGACCA | -0.154
63 | ATAACTAC | 0.272
64 | ACTATTTA | 0.345
65 | GCCGCTGA | -0.231
66 | GCAGTTCC | -0.18

Row | Sequence | PBM 8-mer E-score
67 | CGTAATAC | 0.208
68 | AACTTTCT | 0.22
69 | TGATGGAA | 0.0193
70 | ATAAGTTG | 0.342
71 | TGCGTCAA | -0.0324
72 | TAGCTATA | 0.241
73 | AATGTAAC | 0.267
74 | CATAGGGA | -0.132
75 | CAAGTATA | 0.373
76 | ATATTAGC | 0.352
77 | CGATAGGA | -0.177
78 | ACTGTTAT | 0.306
79 | TAATGTAA | 0.373
80 | AAGTTAGA | 0.302
81 | CCTCATAA | -0.0267
82 | GAATTTCA | 0.108
83 | GAATGTAA | 0.232
84 | AGCAGGAA | -0.195
85 | CTCATAAA | 0.0815
86 | GATATCTA | 0.267
87 | GATAACGA | 0.0582
88 | CCAATAAA | 0.302

Row | Sequence | PBM 8-mer E-score
89 | GTTAAAGA | 0.11
90 | GTAAATCA | 0.189
91 | ATAAAAAA | 0.387
92 | ATGACCAC | -0.00499
93 | AAAGAGTC | 0.0357
94 | AAATTCAA | 0.226
95 | AGCGCAAA | 0.162
96 | TAATAATA | 0.477
97 | CTAGCCTA | -0.138
98 | AGATCGAG | -0.129
99 | GATTTATA | 0.398
100 | AATATTTC | 0.404
101 | CTTATTGA | 0.22
102 | CACTTAAA | 0.0563
103 | GAGGAAAC | -0.144
104 | ATTAAAAC | 0.301
105 | ACTTATTG | 0.29
106 | ATTAAATC | 0.382
107 | AGGAGCAG | -0.32
108 | AACAACTA | 0.335
109 | AATTAATT | 0.469
110 | GAGGCACC | -0.229

Reference: the supplement of paper PMC4466236
